Screening results from PubChem.
Rows were chosen to be rich in hits. Some 10% of all compounds tested hit in one or more screens of this group.
HEK cytotox – Cytotoxic Profiling in HEK 293 Cell Line of Diverse Libraries Using Quantitative High-Throughput Screening; Potency, µM (highest dose often 115 µM), for the others: at the top dose activity change, negative = cytotoxicity, hits mostly inhibitors; HEK 293 viability, ATP luminescence (CellTiter-Glo), 48-72 h; hit rate 6.6% among 94,000; AID 1345083, 2018; also: nearly all actives have a fitted effect of over 60% in size
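HEK 293 seeded at 250 cells/well receive compound via pintool. After 48 or 72 hr at 37 degree Celsius, 5% CO2 and 95% humidity, CellTiter-Glo is dispensed and luminescence read following 10 min at room temperature.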
hNpr1 antagonist – Natriuretic polypeptide receptor (hNpr1) antagonism - Primary qHTS; Atrial natriuretic peptide receptor 1 (Homo sapiens), P16066; HEK293 hNpr1 GloSensor cGMP, ANP-stimulated luminescence; Potency, µM (series often up to 46.3 µM), inactives show at the top dose activity change, negative = inhibition, most hits filed as inhibitors; hit rate 1.6% among 76,000; calls by dose curve; also: nearly all actives have a fitted effect of over 60% in size
Target sequence (P16066 whole entry, looked up): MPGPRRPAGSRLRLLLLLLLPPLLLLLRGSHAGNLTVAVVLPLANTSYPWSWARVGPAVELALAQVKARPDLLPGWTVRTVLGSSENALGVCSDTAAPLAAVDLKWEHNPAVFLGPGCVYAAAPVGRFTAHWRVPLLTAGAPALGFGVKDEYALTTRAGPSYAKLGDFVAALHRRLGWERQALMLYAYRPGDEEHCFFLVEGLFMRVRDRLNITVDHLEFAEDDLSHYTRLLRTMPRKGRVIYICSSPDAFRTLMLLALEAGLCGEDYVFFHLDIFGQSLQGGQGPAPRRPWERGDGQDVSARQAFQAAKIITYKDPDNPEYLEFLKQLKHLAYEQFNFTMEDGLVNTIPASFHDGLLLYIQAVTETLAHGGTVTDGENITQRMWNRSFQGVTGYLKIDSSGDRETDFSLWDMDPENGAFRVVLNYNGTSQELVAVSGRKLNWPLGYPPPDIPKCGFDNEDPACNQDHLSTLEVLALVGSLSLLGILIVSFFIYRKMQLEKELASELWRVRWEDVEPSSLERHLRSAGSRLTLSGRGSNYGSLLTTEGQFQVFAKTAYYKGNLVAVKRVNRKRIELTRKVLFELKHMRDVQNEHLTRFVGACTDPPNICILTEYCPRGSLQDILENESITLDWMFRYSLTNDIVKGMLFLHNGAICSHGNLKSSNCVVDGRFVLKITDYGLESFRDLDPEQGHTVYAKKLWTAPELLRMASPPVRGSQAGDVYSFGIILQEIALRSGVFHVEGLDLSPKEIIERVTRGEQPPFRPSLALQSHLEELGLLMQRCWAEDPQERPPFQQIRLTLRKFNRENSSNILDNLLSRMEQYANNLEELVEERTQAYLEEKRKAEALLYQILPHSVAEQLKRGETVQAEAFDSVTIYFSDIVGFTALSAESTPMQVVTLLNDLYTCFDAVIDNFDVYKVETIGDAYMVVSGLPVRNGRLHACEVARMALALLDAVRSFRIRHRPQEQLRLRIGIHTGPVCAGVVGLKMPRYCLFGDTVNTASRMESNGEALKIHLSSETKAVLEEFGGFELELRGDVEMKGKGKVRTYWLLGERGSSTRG
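Compound pre-incubated 30 min at room temperature on GloSensor-loaded HEK293 cells stably carrying hNpr1 and the pGS-40F cGMP biosensor. Stimulation uses hNppA at 0.1 nM final; luminescence is taken at baseline and 20 min post-agonist.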
3T3 cytotox – Cytotoxic Profiling in NIH 3T3 Cell Line of Diverse Libraries Using Quantitative High-Throughput Screening; NIH 3T3 viability, CellTiter-Glo ATP luminescence, 48-72 h; Potency, µM (titrated, usually from 96.7 µM), inactives show at the highest dose activity change, negative = cytotoxicity, hits mostly inhibitors; hit rate 4.3% among 94,000; AID 1345082, 2018; also: nearly all actives have a fitted effect of over 55% in size
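Viability of NIH 3T3 cells after 48 or 72 hr compound treatment at 37 °C was assessed by CellTiter-Glo, with luminescence imaged following a 10 min room-temperature step.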
GPT2 inhibitor – Primary qHTS assay for inhibitors of Glutamate pyruvate transaminase 2 (GPT2); Potency, µM (titrated, usually from 57.7 µM), without a hit: at the top dose activity change, negative = inhibition, actives largely listed as inhibitors; hit rate 0.25% among 100,000; Alanine aminotransferase 2 (Homo sapiens), Q8TD30; Recombinant GPT2, coupled pyruvate oxidase/HRP Amplex Red fluorescence; AID 1671188, 2021; also: nearly all actives have a fitted effect of over 60% in size
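Inhibition is scored from Amplex Red fluorescence generated when pyruvate oxidase and HRP act on pyruvate released by GPT2. Reactions contain 10ng/uL enzyme, 250uM a-KG and 2mM L-alanine and run 30 min at room temperature.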
Luciferase inh – Firefly luciferase inhibition profiling of diverse chemical library using quantitative high-throughput screening. Luciferin 4-monooxygenase (Photinus pyralis), P08659. purified P. pyralis luciferase, luminescence, biochemical. Potency, µM (titrated, usually from 115 µM), actives largely listed as inhibitors. hit rate 2.5% among 76,000. AID 1347043, 2019; also: nearly all actives have a fitted effect of over 65% in size
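Purified 10nM P. pyralis luciferase with 10uM D-luciferin and 10uM ATP in 50mM Tris acetate pH 7.5, 10mM Mg acetate, 0.01% Tween-20, 0.05% BSA. qHTS titration; luminescence read by CCD imager.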
The depositor's hits bear a star; i = inactive; ? = inconclusive; · = no result shown; ! = not active in a repeat; [ ] = dose if it differs, or a comment. Unless noted, calls follow the shape of the dose curve; as a rule, active = well fitted curve in the direction sought with a large enough effect; inconclusive = small, poorly fitted or top-dose-only effect, or another doubt; inactive = no such curve, though single readings can be large; an effect the other way counts as inactive or inconclusive. % is scaled to controls: 0 for no effect and ±100 for the full control effect; potency is read from the fitted curve at half-maximal effect.

SMILES	HEK cytotox	hNpr1 antagonist	3T3 cytotox	GPT2 inhibitor	Luciferase inh
CC1Oc2ccc(NC(=O)c3ccccc3F)cc2CN(C2CCCc3ccccc32)C1=O (centres undefined)	?	-14.6%	?	i	i
COc1ccc(-c2ccc(C(=O)N[C@@H]3COCC[C@H]3OC)o2)cc1	-19.7%	-2.3%	-29.3%	i	35.5µM*
O=C1NC(=NC2CCCC2)C2(CCN(Cc3ccccc3)C2)N1c1cccnc1 (centres undefined)	0.0%	·	?	-16.2%	·
COc1ccc(C2(C(=O)N[C@@H]3CN(c4ncccn4)C[C@H]3CN(C)C)CC2)cc1	i	2.6%	3.3%	-11.8%	i
O=C(Cc1c[nH]c2ncc(-c3cccnc3)cc12)N1CCN(c2ccccn2)CC1	?	-8.3%[70.6 µM]	?	i	i
CCNC(=O)N[C@@H]1C=C[C@@H](c2c(C)nn(-c3ccc(OC)cc3)c2C)C1	?	10µM*	50.1µM*	0.5%[88.5 µM]	?
CC1=C[C@@H](CN2CCN(CCO)CC2)[C@H](C(C)C)C[C@H]1Cc1nnc(-c2ccc(N(C)C)cc2)o1	14.1µM*	1.1%	20µM*	1.4%	i
Cc1ccc(OCc2nc(C3CCN(C(=O)c4ccco4)CC3)no2)cc1	?	-29.7%	?	i	i
N#Cc1cccc(CN2CCCC(c3nc4ccc(F)cc4c(=O)[nH]3)C2)c1 (centres undefined)	44.7µM*!	-5.9%	?	i	i
CC1=C[C@@H](CNCc2ccc(F)cc2)[C@H](C(C)C)C[C@H]1Cc1nnc(-c2cncn2C)o1	44.7µM*	-3.5%[70.6 µM]	?	i	i
COc1ccc(F)cc1-c1ccc(CN2CCC(NC(=O)C3CCCCC3)C2)cc1 (centres undefined)	44.7µM*	·	31.6µM*	·	·
C#CCNC(=O)c1nc(-c2ccc(Cl)nc2)c2ccccn12	50.1µM*	·	?	-11.8%	·
C=CCn1cc2c3c(cccc31)[C@H](CC(C)C)N[C@H](C(=O)N1CCOCC1)C2	100µM*	-4.2%[70.6 µM]	?	?	?
O=C(NCc1ccc(F)cc1)c1ccnc(-c2nnc3ccc(Nc4ccccc4)nn23)c1	?	-26.8%	25.1µM*	-8.4%	i
CCNC(=O)N1CCOc2ccc(CN3CCOCC3)cc2C1	-3.1%	1.1%	-13.9%	i	i
CC1Oc2ccc(NC(=O)c3ccccc3F)cc2CN(Cc2ccccc2F)C1=O (centres undefined)	?	-0.4%	?	2.4%	i
CC(C)=CCC[C@](C)(O)[C@H]1CC[C@]2(C)[C@@H]1[C@H](O)CC1[C@@]3(C)CC[C@H](O)C(C)(C)[C@@H]3[C@@H](O[C@@H]3O[C@H](CO)[C@@H](O)[C@H](O)[C@H]3O[C@@H]3O[C@H](CO)[C@@H](O)[C@H](O)[C@H]3O)C[C@]12C (some centres undefined)	·	·	·	3.6%[17.1 µM]	·
O=C(NCCc1ccccc1)C1Cn2cccc2C(=O)N1Cc1cccnc1 (centres undefined)	-5.0%	-2.2%	-24.0%	-5.6%	i
COc1ccc(OCC2CCCN(C(=O)c3cn(C4CCCCC4)nn3)C2)cc1 (centres undefined)	?	-3.4%	?	?	31.6µM*
O=C(c1cccs1)N1CCC(N2CC(OCC3CC3)C23CCOCC3)CC1 (centres undefined)	-12.7%	-0.2%	-15.9%	1.3%	i
COc1ccc(-c2cc(N3CCCC(NC(=O)c4sccc4C)C3)n[nH]2)cc1 (centres undefined)	?	-12.7%	-25.5%	-26.3%	25.1µM*
COc1ccccc1C(=O)N1CCC(N2C(=O)c3c(c(C)nn3-c3ccccc3)C2C)C1 (centres undefined)	44.7µM*	·	?	·	·
O=C(c1cccc(-c2ccccn2)c1)N1CCN(C(=O)C2CCCC2)CC1	-20.3%	·	-31.5%	i	·
COc1ccc2c3c1C(c1ccccc1)N(Cc1ccccc1)CC3=CC(C)(C)CO2 (centres undefined)	?	·	-20.4%	·	·
O=C1Nc2ccc(-c3ccc4c(c3)OCO4)cc2C(=O)N2CCN(C(=O)c3cccs3)C[C@@H]12	31.6µM*	5.8%	35.5µM*	1.1%	i
COc1ccc(-c2[nH]nc3ncc(-c4cccc(N(C)C)c4)nc23)c(C)c1	?	2.6%[70.6 µM]	?	-4.9%[88.5 µM]	i
